Source: PubChem (National Center for Advancing Translational Sciences (NCATS))
TbPYK inhibitor = T. brucei pyruvate kinase inhibition; Q57TT1; Potency, µM (titrated, usually from 76.8 µM), for inactives: at the top dose activity, negative = inhibition, usual class: inhibitors; TbPYK enzyme, Kinase-Glo Plus ATP luminescence, 45 min; actives 0.12% (n = 410,000); note: % is set by controls: 0 for no effect and ±100 for the full control effect; nearly all actives have a fitted effect of over 50% in size
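T. brucei PYK with substrate was exposed to pin-transferred compounds across a concentration series, then started with 130 uM ADP (final). After 45 min at room temperature, Kinase-Glo Plus luminescence was read, normalized and curve-fitted.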
NS1 function inh = blocks influenza NS1 protein function | Potency, µM (doses to about 46.1 µM), for inactives: at the top dose activity, positive = more growth | AID 2326 | actives 0.4% (n = 270,000); calls by dose curve; note: actives are rising curves; nearly all actives have a fitted effect of over 50% in size
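Compounds were scored for reversing the slow growth caused by influenza A NS1 in S. cerevisiae, measured by optical density at 600 nm. Assay medium contained 2% galactose at pH 6.0; NS1-free yeast of the same strain were the positive control.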
LmPK inh = LmPK (Leishmania mexicana) enzyme inhibition | actives 0.37% (n = 290,000) | Potency, µM (top dose mostly 57.5 µM), without a hit: at the highest dose activity change, negative = inhibition, usual class: inhibitors | Q27686 | purified LmPK, Kinase-Glo ATP luminescence, 1 h; note: % is set by controls: 0 for no effect and ±100 for the full control effect
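Kinase-Glo luminescence read after 1 h RT reaction of 0.1 nM LmPK with 0.5 mM PEP and 0.1 mM ADP. Activity scaled between uninhibited and enzyme-free controls.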
RE007 growth inh = less growth of the S. pombe RE007 Vpr strain | AID 651644 | Potency, µM (highest dose often 92.2 µM), without a hit: at the top dose activity change, negative = less growth, most hits filed as inhibitors | actives 0.21% (n = 360,000) | S. pombe RE007 Vpr strain, BacTiter-Glo ATP luminescence, 24 h; active = well fitted falling curve with a large enough effect; inconclusive = small, poorly fitted or top-dose-only effect; inactive = no such curve, though single readings can be large or run the other way; note: % is set by controls: 0 for no effect and ±100 for the full control effect; nearly all actives have a fitted effect of over 50% in size
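Fission yeast strain RE007, carrying one chromosomally integrated HIV-1 vpr copy, was seeded at OD 0.01 in PMG+AL medium with 23 nL pinned compound. After 24 h at 30 °C and 99% humidity, viability was read by BacTiter-Glo luminescence.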
Sm TGR block = S. mansoni TGR enzyme inhibition. Q962Y6. purified TGR, DTNB reduction, TNB absorbance 405 nm. Potency, µM (doses to about 114 µM), inactives show at the highest dose activity change, negative = inhibition, hits mostly inhibitors. actives 3% (n = 360,000). AID 485364; note: % is set by controls: 0 for no effect and ±100 for the full control effect; nearly all actives have a fitted effect of over 60% in size
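Kinetic colorimetric format: TGR-catalysed, NADPH-driven DTNB reduction monitored via TNB absorbance. Enzyme dispensed at 20 nM; compound exposure 15 min at room temperature before reaction start.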
FBPA Giardia inh = blocks Giardia fructose-bisphosphate aldolase activity | AID 2451 | purified Giardia FBPA | A8B2U2 | actives 0.71% (n = 290,000) | Potency, µM (top dose mostly 59.6 µM), inactives show at the top dose activity, negative = inhibition, most hits filed as inhibitors; note: % is set by controls: 0 for no effect and ±100 for the full control effect; nearly all actives have a fitted effect of over 55% in size
Target sequence (A8B2U2 whole entry, looked up): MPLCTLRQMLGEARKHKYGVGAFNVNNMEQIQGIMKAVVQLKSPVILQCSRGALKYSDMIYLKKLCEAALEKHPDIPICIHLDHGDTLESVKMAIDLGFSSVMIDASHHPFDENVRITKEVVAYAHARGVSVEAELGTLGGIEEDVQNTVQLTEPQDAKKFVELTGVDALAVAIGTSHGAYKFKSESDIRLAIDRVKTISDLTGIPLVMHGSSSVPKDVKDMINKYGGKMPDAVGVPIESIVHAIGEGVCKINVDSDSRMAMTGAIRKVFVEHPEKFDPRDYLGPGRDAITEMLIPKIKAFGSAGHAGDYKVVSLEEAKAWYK
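Giardia FBPA (40 nM reagent) was preincubated 10 min at RT with compound (up to 57.5 uM final), then substrate plus GAPDH/TPI/NAD/arsenate coupling system with diaphorase/resazurin was added; resorufin fluorescence (525/598 nm) was read after 20 min.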
The depositor's hits bear a star; ! = a repeat was not active; [ ] = another dose, or the depositor's remark. Sampled rows, rich in hits. Any-hit rate of the full collection: about 3.5%. Unless noted, calls come from the whole dose curve; as a rule, active = well fitted curve in the direction sought with a large enough effect; inconclusive = small, poorly fitted or top-dose-only effect, or another doubt; inactive = no such curve, though single readings can be large; an effect the other way counts as inactive or inconclusive. Potency is the fitted concentration of half-maximal effect.

Results for O=P(O)(O)OC[C@@H](O)CO ?
TbPYK inhibitor: 0%

How did CC(=O)Oc1c(Br)cc(N(C(C)=O)S(=O)(=O)c2ccccc2)c2ccccc12 do in these assays?
TbPYK inhibitor: -18%; NS1 function inh: -9%; LmPK inh: inconclusive; RE007 growth inh: 2%; Sm TGR block: 3.5µM*; FBPA Giardia inh: 28µM*

What do the screens show for `CCOC(=O)c1ccc(NC(=O)C(=O)NCc2ccc(/C=C(/C#N)C(=O)NCCOC)o2)cc1`?
TbPYK inhibitor: -3%; LmPK inh: -2%; RE007 growth inh: -5%; Sm TGR block: 6%; FBPA Giardia inh: 0%

How did COc1cc(OC)c(OC)cc1CNCc1ccc2c(c1)OCO2 do in these assays?
TbPYK inhibitor: 18%; NS1 function inh: 1%; LmPK inh: -10%; RE007 growth inh: -18%; Sm TGR block: 45µM*; FBPA Giardia inh: inconclusive

Results for O=C(CC1SC(=Nc2ccccc2)N(CCCO)C1=O)Nc1ccc(Cl)cc1 (stereo not given) ?
TbPYK inhibitor: 1%; NS1 function inh: -70%; LmPK inh: 2%; RE007 growth inh: 11%; Sm TGR block: -8%; FBPA Giardia inh: 10%

Results for CCOc1ccc(C(=O)CC(C(=O)O)N2CCCCC2)cc1 (stereo not given) ?
TbPYK inhibitor: -24%; RE007 growth inh: -10%; Sm TGR block: 6.3µM*

Results for O=C(NCc1ccc(F)cc1)c1ccc(S(=O)(=O)N2CCCC2)cc1 ?
TbPYK inhibitor: 5%; RE007 growth inh: 6%

Results for COc1ccccc1NC(=O)CSc1nccc(-c2ccco2)n1 ?
TbPYK inhibitor: -13%; RE007 growth inh: 1%; Sm TGR block: 25µM*

What do the screens show for `Cc1ccc(N2CC(NC(=O)C3CC3)CC2=O)cc1C` (stereo not given)?
TbPYK inhibitor: -1%; Sm TGR block: 8%

What do the screens show for `CCCCCCC#CC1C=CC(OC(C)=O)C(COC(C)=O)O1` (stereo not given)?
FBPA Giardia inh: 3%[12.9 µM]

What do the screens show for `O=C(NC(=S)Nc1ccc2c(c1)OCO2)c1ccccc1`?
TbPYK inhibitor: -15%; NS1 function inh: -3%; LmPK inh: -2%; RE007 growth inh: -4%; Sm TGR block: 14µM*; FBPA Giardia inh: -10%

Results for O=c1sc2ccccc2c(N2CCOCC2)c1[N+](=O)[O-] ?
TbPYK inhibitor: 7%; NS1 function inh: -54%; LmPK inh: -19%; RE007 growth inh: 9%; Sm TGR block: 40µM*; FBPA Giardia inh: 3%

Results for Cc1ccc(NC2=C(NC(=O)c3ccccc3)C(=O)c3ccccc3C2=O)cc1Cl ?
TbPYK inhibitor: inconclusive; NS1 function inh: -33%; LmPK inh: 7.1µM*; RE007 growth inh: inconclusive; Sm TGR block: 1.6µM*; FBPA Giardia inh: inconclusive

Results for O=C(O)c1ccc2c3c(ncnc13)-c1ccccc1C2=O ?
TbPYK inhibitor: 2%; NS1 function inh: -174%; LmPK inh: -1%; RE007 growth inh: inconclusive; Sm TGR block: 50µM*; FBPA Giardia inh: inconclusive

What do the screens show for `O=C(N/N=C/c1ccc([N+](=O)[O-])o1)c1ccc(NS(=O)(=O)c2cccs2)cc1`?
TbPYK inhibitor: -6%; NS1 function inh: 5%; LmPK inh: 5%; RE007 growth inh: 6%; Sm TGR block: 35µM*; FBPA Giardia inh: -7%

Results for O=C(C1CC1)N(Cc1ccco1)c1nc(-c2ccccc2)cs1 ?
TbPYK inhibitor: -3%; NS1 function inh: -4%; LmPK inh: -11%; RE007 growth inh: -11%; Sm TGR block: 32µM*; FBPA Giardia inh: -9%

What do the screens show for `CC(CNC(=O)c1ccc2c(c1)nc1n2CCCCC1)c1ccccc1` (stereo not given)?
TbPYK inhibitor: -1%; Sm TGR block: 1%

What do the screens show for `CC(=O)N1CCN(CC(=O)Nc2ccc(Cl)c(S(=O)(=O)N(C)C)c2)CC1`?
TbPYK inhibitor: -5%; NS1 function inh: -7%; LmPK inh: -3%; RE007 growth inh: 15%; Sm TGR block: -8%; FBPA Giardia inh: 1%

How did Cc1[nH]c2ccc(Cl)cc2c(=O)c1CN1CCCC1 do in these assays?
TbPYK inhibitor: 3%; NS1 function inh: 1%; LmPK inh: 7%; RE007 growth inh: 12%; Sm TGR block: 28µM*; FBPA Giardia inh: 0%

How did CCCSc1nc2c(c(=O)n(C)c(=O)n2C)n1C do in these assays?
TbPYK inhibitor: 1%; NS1 function inh: 0%; LmPK inh: 1%; Sm TGR block: 11%; FBPA Giardia inh: -2%

How did COCC(C)Nc1ncnc2c1cnn2-c1cccc(Cl)c1 (stereo not given) do in these assays?
TbPYK inhibitor: 4%; Sm TGR block: -5%

Results for CC(C)(C)OC(=O)N[C@@H](Cc1ccccc1)c1nnc(SCC(N)=O)o1 ?
TbPYK inhibitor: 2%; NS1 function inh: 3%; LmPK inh: -1%; RE007 growth inh: -5%; Sm TGR block: 9%; FBPA Giardia inh: -3%

How did COc1ccccc1NC(=O)CSc1nc(O)cc(=O)n1C do in these assays?
TbPYK inhibitor: -8%; NS1 function inh: inconclusive; LmPK inh: -1%; RE007 growth inh: 19%; Sm TGR block: -4%; FBPA Giardia inh: 2%

What do the screens show for `COc1ccc(OC)c(NC(=O)c2nnn(CC(=O)Nc3ccc(C(C)C)cc3)c2N)c1`?
TbPYK inhibitor: 1%; Sm TGR block: 4%

Results for COc1ccccc1N1CCN(C(=O)CSc2nc(-c3ccco3)cc(C(F)(F)F)n2)CC1 ?
TbPYK inhibitor: inconclusive; NS1 function inh: 2%; LmPK inh: 4%; RE007 growth inh: 16%; Sm TGR block: 35µM*; FBPA Giardia inh: -11%

What do the screens show for `Cc1ccc(NC(=O)Cn2ccn(-c3ccccc3)c(=O)c2=O)cc1`?
TbPYK inhibitor: 0%; Sm TGR block: 5%

How did COc1ccc(NS(=O)(=O)c2cccc(C(=O)Nc3ccccc3C(=O)O)c2)cc1 do in these assays?
TbPYK inhibitor: 4%; NS1 function inh: inconclusive; LmPK inh: 1%; RE007 growth inh: -1%; Sm TGR block: -9%; FBPA Giardia inh: -10%

What do the screens show for `CC(=NNC(=S)N1CCN(c2ccccn2)CC1)c1ccccn1`?
TbPYK inhibitor: -19%; RE007 growth inh: -16%

How did OCC#Cc1ncc(C(F)(F)F)cc1Cl do in these assays?
TbPYK inhibitor: -10%; LmPK inh: 0%; RE007 growth inh: -16%; Sm TGR block: 45µM*; FBPA Giardia inh: 5%
